Data published in PubChem BioAssay AID2102 (Southern Research Specialized Biocontainment Screening …, 2009).
Hit rate of the full screen: of about 1,100 compounds, about 210 (19%) were called active. How the calls were made is not given here. A selection follows. Entries with a potency or affinity are not part of this list.

Experiment: cell viability loss from selected hits – cytotoxicity control for SV40 T antigen inhibitor project, dose response (AID 2102);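 further: cells exposed to compounds for 72 hours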
Settings: Host cell viability cytotoxicity counter-screen; series mostly up to 50 µM
With `COc1cc(SC)ccc1C(=O)N1CCN(c2ccc(O)cc2)CC1` the outcome was “inactive”. For `COc1cc(SC)ccc1C(=O)N1CCN(Cc2ccccc2)CC1`, the outcome was “inactive”. With `Cc1ccc(C)c(S(=O)(=O)Nc2ccc(O)cc2)c1` the outcome was “inactive”. For `Oc1ccc2c(c1)oc1cc(O)ccc12`, the outcome was “inactive”. With `O=c1oc2cc(O)ccc2c2ccccc12` the outcome was “inactive”. In the case of `OC1CCN(C(=S)Nc2ccc(Nc3ccccc3)cc2)CC1`, the outcome is reported as “inactive”. With `OCCNc1nc(Nc2ccc(O)cc2)nc2ccccc12` the outcome was “inactive”. With `CN1CCN(c2nc(Nc3ccc(O)cc3)nc3ccccc23)CC1` the outcome was “inactive”. With `Cc1ccc2oc(=O)c(/C=C(\O)C(C)(C)C)nc2c1` the outcome was “inactive”. With `COc1cc2c(cc1NC(=S)Nc1ccccc1C)oc1ccccc12` the outcome was “inactive”. In the case of `COc1ccc(N2CCN(C(=O)NC3CC(=O)N(c4ccc(OC)cc4)C3)CC2)cc1` (stereo not drawn), the outcome is reported as “inactive”. In the case of `COc1ccc(CNC(=S)N/N=C/c2ccc(O)c(OC)c2)cc1`, the outcome is reported as “inactive”. With `CNC(=S)N1CCN(c2ccc(OC)cc2)CC1` the outcome was “inactive”. For `COc1ccc(NC2CCCN(C(=O)c3ccc(OC)o3)C2)cc1` (stereo not drawn), the outcome was “inactive”. With `COc1cc(/C=N/NC(=O)CC#N)cc(Br)c1O` the outcome was “inactive”. For `COc1ccc(N2C(=O)CC(Sc3n[nH]c(-c4cccc(C)c4)n3)C2=O)cc1` (stereo not drawn), the outcome was “inactive”. With `CC1=C(C#N)c2nc(N)c(C#N)c(C)c2/C1=C\c1ccc(-c2ccccc2C(=O)O)o1` the outcome was “inactive”. For `COc1cc(/C=C2\N=C3CCCCCN3C2=O)ccc1O`, the outcome was “inactive”. In the case of `O=c1/c(=C\c2cc([N+](=O)[O-])cc([N+](=O)[O-])c2O)sc2nc3ccccc3n12`, the outcome is reported as “inactive”. In the case of `O=C1C=C(Nc2ccc(O)cc2)CC(c2ccco2)C1` (stereo not drawn), the outcome is reported as “inactive”. With `O=C(O)/C=C/c1ccc(O)cc1` the outcome was “inactive”. For `COc1cc(-c2nc(=S)[nH][nH]2)cc(OC)c1OC`, the outcome was “inactive”. In the case of `C=CCn1c(CNc2ccccc2)nnc1SCC(=O)N/N=C/c1ccc(O)cc1O`, the outcome is reported as “inactive”. For `O=C(N/N=C/c1ccc(O)cc1)c1csc2ccccc12`, the outcome was “inactive”. In the case of `CCCn1c(=O)c2ccccc2n2c(=S)[nH]nc12`, the outcome is reported as “inactive”. With `CNC(=S)Nc1ccc(Nc2ccccc2)cc1` the outcome was “inactive”. With `NC(=O)Nc1ccc(Nc2ccccc2)cc1` the outcome was “inactive”. For `O=[N+]([O-])c1cccc(S(=O)(=O)N/N=C/c2ccc(O)cc2)c1`, the outcome was “inactive”. For `O=C(CN1C(=O)/C(=C/c2ccco2)SC1=S)Nc1ccc(C(=O)O)c(O)c1`, the outcome was “inactive”. In the case of `COc1cc2c(cc1OC)C[N+](C)(C)CC2`, the outcome is reported as “inactive”. With `COc1cc(/C=N/Nc2nncn2/N=C/c2ccc(O)c(OC)c2)ccc1O` the outcome was “inactive”. In the case of `N#CC1=C(N)NC(=S)C(C(N)=O)C1c1ccccc1F` (stereo not drawn), the outcome is reported as “inactive”. In the case of `CCOc1cc(N2CCOCC2)c(OCC)cc1NC(C)C(=O)N1CCC(C)CC1` (stereo not drawn), the outcome is reported as “inactive”. In the case of `CCNC(=S)Nc1cc(OCC)c(N2CCOCC2)cc1OCC`, the outcome is reported as “inactive”. With `COc1ccc(NC2CCCN(C(=O)CSc3ccccc3)C2)cc1` (stereo not drawn) the outcome was “inactive”. For `CCOC(=O)C1=C(O)/C(=C\c2ccc(O)c(OCC)c2)N=C1C`, the outcome was “inactive”. With `O=c1oc2ccccc2c2oc3cc(O)c(O)cc3c12` the outcome was “inactive”. For `O=C1NC(=O)C(c2ccccc2[N+](=O)[O-])=C1Nc1ccc(O)c(Cl)c1`, the outcome was “inactive”. For `COc1cc(/C=N/NC(=O)C2=NNC(=O)C2C)ccc1O` (stereo not drawn), the outcome was “inactive”. In the case of `O=C(c1nnsc1S(=O)c1ccc(Cl)cc1)N1CCOCC1` (stereo not drawn), the outcome is reported as “inactive”. For `CN(C)c1ccc(NC(=O)CN2CCN(CC(=O)Nc3ccc(F)cc3)CC2)cc1`, the outcome was “inactive”. With `CCOc1cc(/C=C2\NC(=S)N(c3c(C)n(C)n(-c4ccccc4)c3=O)C2=O)ccc1O` the outcome was “inactive”. In the case of `O=S(=O)(NC1=NCCCCC1)c1ccc2sc(NS(=O)(=O)c3ccc4ccccc4c3)nc2c1`, the outcome is reported as “inactive”. In the case of `COc1cc(/C=C2\S/C(=N/S(=O)(=O)c3ccc(C)cc3)NC2=O)c([N+](=O)[O-])cc1OC`, the outcome is reported as “inactive”. For `O=S(=O)(Nc1ccc(O)cc1)c1cccc2cccnc12`, the outcome was “inactive”. In the case of `O=C(c1ccco1)N1CCN(C(=S)Nc2ccc(F)c(Cl)c2)CC1`, the outcome is reported as “inactive”. For `CN(C)c1ccc(NC(=O)c2ccc(N3CCOCC3)nc2)cc1`, the outcome was “inactive”. In the case of `COc1cc(C(c2c(C)[nH][nH]c2=O)c2c(C)[nH][nH]c2=O)ccc1OC(=O)c1cccc([N+](=O)[O-])c1`, the outcome is reported as “inactive”. For `CCOC(=O)C1(C)C=C(Nc2ccc(O)cc2)C(=O)N1c1ccc(O)cc1` (stereo not drawn), the outcome was “inactive”. With `Cn1c(=O)oc2cc(S(=O)(=O)Nc3ccc(O)cc3)ccc21` the outcome was “inactive”. With `CN(C)c1ccc(NC(=O)CSc2nnc(-c3ccco3)c(-c3ccco3)n2)cc1` the outcome was “inactive”. For `N/C(=N\N=C\c1ccc(O)c(O)c1)c1nonc1N`, the outcome was “inactive”. In the case of `COc1cc(/C(C)=N/NC(=O)Cc2c(C)[nH][nH]c2=O)ccc1O`, the outcome is reported as “inactive”. With `CN=c1scc(C)n1/N=C/c1ccc(O)cc1` the outcome was “inactive”. For `CC1=C(C(=O)c2ccccc2)C(c2ccc(O)cc2)NC(=S)N1` (stereo not drawn), the outcome was “inactive”. For `Nc1nc2ccc(O)cc2s1`, the outcome was “inactive”. In the case of `Cc1cc2c(n1-c1ccc(C(=O)O)cc1)CCCCC2`, the outcome is reported as “inactive”. For `O=C(c1cccc(-c2ccc(O)cc2)c1)N1CCOCC1`, the outcome was “inactive”. In the case of `CC(=O)Nc1ccc(S(=O)(=O)Nc2nc3ccccc3nc2Nc2ccc(O)cc2)cc1`, the outcome is reported as “inactive”. With `CCOc1cc(/C=N\NC(=O)CC(=O)NCCc2ccccc2)ccc1O` the outcome was “inactive”. With `Cc1cc(=O)[nH]c(N/N=C/c2c[nH]c3ccccc23)n1` the outcome was “inactive”. In the case of `CCn1cnc2cc(NCc3ccc(N(C)C)cc3)ccc21`, the outcome is reported as “inactive”. With `C/C(=N\NC(=O)CSc1nc2ccccc2o1)c1ccc(O)cc1` the outcome was “inactive”. For `Cc1cccc(N2NC(=O)/C(=C/c3ccc(-c4ccc(Cl)c(C(=O)O)c4)o3)C2=O)c1`, the outcome was “inactive”. With `C=CCn1c(SCC(=O)c2ccc(O)c(O)c2)nnc1-c1ccccc1OC` the outcome was “inactive”. With `COc1cc(/C=N/NC(=O)c2cc(C3CC3)[nH]n2)ccc1O` the outcome was “inactive”. With `COCCCNC(=S)N/N=C/c1ccc(O)cc1O` the outcome was “inactive”. With `Nc1c(O)cccc1C(=O)O` the outcome was “inactive”. With `NC(=O)N/N=C/c1c(Sc2nnnn2-c2ccccc2)nc2ccccn2c1=O` the outcome was “inactive”. In the case of `COc1ccc2c(c1OC)C(=O)N(c1ccc(O)cc1)C2`, the outcome is reported as “inactive”. In the case of `O=C1CCCC2=C1Sc1ccccc1N2`, the outcome is reported as “inactive”. With `CCSC1(SCC)N=C(N)C2(C#N)C(c3ccc(OC)c(OC)c3OC)C12C#N` (stereo not drawn) the outcome was “inactive”. For `COc1cc(/C=N/NC(=O)c2nc(C)cc(C)n2)ccc1O`, the outcome was “inactive”.
